# Assay outcomes deposited in PubChem BioAssay by National Center for Advancing Translational Sciences (NCATS).
# Most compounds without a hit are left out; they make up all but 14% or so of the library.
# CHX counter: affects cycloheximide protein synthesis inhibition readout, counter-screen | cell reporter, cycloheximide protein synthesis inhibition counterscreen | max response, % | 12% of 300,000 active; in the data active = max response mostly above about 13%, no sharp cut-off; inactive = mostly below about 14%; also: read at 38.3 µM for the half of the compounds with a filed dose; 0% is about no effect
# Shiga toxin inh: Shiga toxin inhibition; Vero cells, Shiga toxin protein synthesis inhibition reporter; 9.2% of 290,000 active; inhibition, % at 38.7 µM; AID 2315; in the data active = inhibition mostly above about 28%, no sharp cut-off; inactive = mostly below about 43%; also: 0% is about no effect
# NS1 inh: influenza NS1 inhibition; 0.4% of 270,000 active; AID 2326; Potency, µM (top dose mostly 46.1 µM), without a hit: at the highest dose activity, positive = more growth; calls by dose curve; also: potency is read from the fitted curve at half-maximal effect; actives are rising curves; nearly all actives have a fitted effect of over 50% in size
#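 Growth recovery, yeast-based: influenza A NS1 expressed in S. cerevisiae causes slow growth, and suppressors are detected by OD600. The parent strain without NS1 is used as positive control.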
# LmPK inh: blocks Leishmania mexicana pyruvate kinase activity | 0.37% of 290,000 active | purified LmPK, Kinase-Glo ATP luminescence, 1 h | Potency, µM (doses to about 57.5 µM), without a hit: at the highest dose activity change, negative = inhibition, hits mostly inhibitors; also: potency is read from the fitted curve at half-maximal effect; % is scaled to controls: 0 for no effect and ±100 for the full control effect
# Target sequence (Q27686 whole entry, looked up): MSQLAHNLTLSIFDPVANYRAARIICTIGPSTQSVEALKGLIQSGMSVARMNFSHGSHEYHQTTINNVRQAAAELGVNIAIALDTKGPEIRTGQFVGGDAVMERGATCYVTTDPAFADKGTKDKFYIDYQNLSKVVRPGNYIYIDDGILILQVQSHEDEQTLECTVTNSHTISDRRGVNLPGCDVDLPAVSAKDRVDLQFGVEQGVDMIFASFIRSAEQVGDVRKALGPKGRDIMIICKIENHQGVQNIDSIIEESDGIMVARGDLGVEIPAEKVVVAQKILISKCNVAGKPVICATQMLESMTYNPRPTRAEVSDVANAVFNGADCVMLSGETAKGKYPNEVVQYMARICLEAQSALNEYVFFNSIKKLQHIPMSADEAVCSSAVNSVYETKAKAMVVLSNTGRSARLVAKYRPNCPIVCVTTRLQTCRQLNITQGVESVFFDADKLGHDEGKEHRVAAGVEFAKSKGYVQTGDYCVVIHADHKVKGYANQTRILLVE
#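 Purified LmPK (0.1 nM) with 0.5 mM PEP and 0.1 mM ADP in imidazole buffer pH 7.2 with MgCl2/KCl, 1 h at room temperature. ATP formed was read by luciferase luminescence and normalized to no-enzyme and uninhibited controls.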
# Giardia FBPA inh: blocks Giardia fructose-bisphosphate aldolase activity | 0.71% of 290,000 active | A8B2U2 | Potency, µM (highest dose often 59.6 µM), without a hit: top-dose activity, negative = inhibition, actives largely listed as inhibitors | purified Giardia FBPA; also: potency is read from the fitted curve at half-maximal effect; % is scaled to controls: 0 for no effect and ±100 for the full control effect; nearly all actives have a fitted effect of over 55% in size
#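 Giardia FBPA (40 nM reagent) was preincubated 10 min at RT with compound (up to 57.5 uM final), then substrate plus GAPDH/TPI/NAD/arsenate coupling system with diaphorase/resazurin was added; resorufin fluorescence (525/598 nm) was read after 20 min.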
# * hit, by the source's call; i = inactive; ? = inconclusive; · = not tested or not shown; [ ] = another dose, or the depositor's remark. Unless noted, calls follow the shape of the dose curve; as a rule, active = well fitted curve in the direction sought with a large enough effect; inconclusive = small, poorly fitted or top-dose-only effect, or another doubt; inactive = no such curve, though single readings can be large; an effect the other way counts as inactive or inconclusive.
SMILES,CHX counter,Shiga toxin inh,NS1 inh,LmPK inh,Giardia FBPA inh
Cc1ccc(C(=O)CNc2ccc(C)cc2C)cc1,13.1*,·,-10.7%,0.2%,-2.8%
CCCN1C(=O)/C(=C2\SC(N3CCCCC3)=NC2=O)c2ccccc21,46.1*,68.1*,-103.0%,-4.4%,-5.8%
COc1ccccc1NC(=O)N1CCCC(CNC(=O)c2ccccc2Cl)C1 (stereo unspecified),-0.1,26.5,-11.1%,8.9%,·
NC(=O)c1ccsc1NC(=O)c1coc2ccccc2c1=O,23.7*,103.7*,7.3%,-18.9%,1.2%
O=S(=O)(c1ccccc1)N1CCC2(CCCN(c3ccncc3)C2)CC1,·,·,·,·,6.8%
Cc1ccc(C(=O)COC(=O)c2cn3ccccc3n2)cc1,42.2*,i,1.4%,5.1%,0.3%
Cc1ccc(-c2nnc(-c3ccncc3)n2-c2ccc(C)cc2)cc1,20.2*,52.7*,3.9%,2.0%,11.0%
COc1ccc(/C=N/N2CCOCC2)cc1OCc1ccccc1,8.7,16.4,·,0.4%,-4.2%
C=CCN1c2ccccc2[C@]23C[C@@H](C(=O)OC)N(S(=O)(=O)c4ccc(Br)cc4)C2=NC(C(=O)OC)=C(C(=O)OC)[C@H]13,·,·,·,-3.7%[11.5 µM],6.0%[12.9 µM]
Cc1ccc(NC(=O)c2sccc2-n2cccc2)c(Cl)c1,31.5*,22.0,·,14.4%,-1.0%
Cc1ccc(NC(=O)N2CCCC(C(=O)O)C2)cc1 (stereo unspecified),11.6,16.6,-1.6%,2.5%,-0.4%
CCOC(=O)N/N=C\c1sccc1C,8.2,14.8,9.2%,-4.2%,-2.4%
CCC1CCCCN1C(=O)COC(=O)c1n[nH]c2ccccc12 (stereo unspecified),19.2*,-2.8,-2.0%,-0.8%,3.4%
CCc1ccc(C(=O)NNc2cc(Cl)cc(Cl)c2)cc1,9.7,9.2,-39.6%,6.4%,5.8%
Cc1ccc(/C=N/NC(=S)NCCc2ccccc2)s1,17.1,12.0,·,2.2%,8.5%
O=C1/C(=C/c2ccc([N+](=O)[O-])cc2)CCC1C1CCCC1 (stereo unspecified),17.6*,31.3,-4.4%,14.4%,7.9%
COC(=O)Cc1ccc(NC(=O)c2cccs2)cc1,49.3*,81.9*,-33.6%,-28.1%,-5.0%
CC1CC[C@@]2(OC1)OC1CC3C4CC[C@H]5CC(O)CC[C@@]5(C)C4CC[C@]3(C)C1C2C (stereo partly specified),·,·,·,·,0.7%
CC(=O)Nc1ccc(NC(=O)c2ccc(COc3ccc(C)cc3)o2)cc1,19.4*,111.0*,12.8%,-1.8%,8.0%
O=C(CCCCCNC(=O)c1ccccc1)N/N=C/c1ccco1,-2.1,4.8,·,0.0%,0.6%
COc1ccc(NC(=O)CSc2ccc(-c3cccnc3)nn2)cc1,-2.8,-5.8,4.5%,-15.5%,-4.1%
O=C(O)/C=C/C(=O)Nc1ccc2nccnc2c1,23.4*,46.5,-4.7%,-10.3%,-23.1%
O=C(CSc1cccc2cccnc12)N1CCCC1,41.9*,37.4*,-34.6%,-5.3%,-8.4%
CC(C)CN1CC2(CCN(C(=O)c3cccc(F)c3)CC2)C1,·,·,·,·,-2.7%
COc1ccc(CN=C(C#N)C2=C(O)c3ccccc3C2=O)cc1,11.8,13.9,-9.6%,1.9%,-20.2%
SMILES,CHX counter,Shiga toxin inh,NS1 inh,LmPK inh,Giardia FBPA inh
CC(C)=CCOc1ccc(/C=C/C(=O)c2ccc(OCC=C(C)C)cc2OCC(=O)O)cc1,6.9,21.3,·,·,28.2%
C/C(=N\NC(=O)c1ccccc1C)c1ccc(NC(=O)c2cccs2)cc1,45.8*,113.8*,-94.1%,-8.6%,0.0%
O=C(/C=C/c1ccccc1)NC(=S)Nc1ccccc1O,33.0*,81.2*,-1.9%,-5.8%,-3.8%
COc1cccc(NC2=C(NCCO)C(=O)c3ccccc3C2=O)c1,11.2*,·,3.1%,-2.6%,?
Cc1ccc(Oc2ccc(NC(=O)CCC(=O)OCC(=O)c3cccs3)cc2)cc1C,16.9*,32.6,-31.8%,1.1%,4.6%
O=C(NCCc1ccc2c(c1)OCCO2)c1cccc(F)c1,51.3*,43.4*,-3.3%,-3.0%,0.3%
COc1ccccc1-n1c(COc2ccccc2-c2ccccc2)nnc1SCC(=O)c1c(N)n(C)c(=O)n(C)c1=O,-2.3,4.9,3.55µM*,7.1%,-1.2%
Cc1ccc(NC(=O)c2ccccc2Cl)c(Cl)c1,41.7*,68.5*,-59.3%,-9.3%,1.8%
O=C(/C=C/c1ccc2c(c1)OCO2)Nc1cccnc1,35.6*,90.5*,·,22.4µM*,-9.5%
CN(C)C(=O)Cn1cc(S(=O)(=O)Cc2ccccc2)c2ccccc21,6.9,15.1,-5.6%,5.3%,9.6%
Cc1c(NC(=S)NC(=O)c2cc3ccccc3o2)cccc1C(=O)O,53.7*,75.6*,5.1%,14.7%,-29.7%
C/C(=N\NC(=O)c1ccc(N2CCCC2=O)cc1)c1ccccc1,-0.9,17.0,-7.3%,9.4%,2.4%
Cn1c(=O)c(-c2ccccc2)nc2cnc(N3CCOCC3)nc21,·,·,·,·,7.9%
